35 compounds from PubChem BioAssay (NCATS) can be followed below.

Test [1] has as its target Aldehyde dehydrogenase, mitochondrial (Homo sapiens) (UniProt P05091). Put plainly: qHTS for Inhibitors of the Aldehyde Dehydrogenase Family (ALDH2) Primary screen (AID 2061308). Also: nearly all actives have a fitted effect of over 55% in size.
Test [2] concerns the target Retinaldehyde dehydrogenase 3 (Homo sapiens) (UniProt P47895). As to the kind of experiment: qHTS for Inhibitors of the Aldehyde Dehydrogenase Family (ALDH1A3) Primary screen (AID 2061315).

Records with an inconclusive call do not appear. Entries that show only a call come without a potency. Active and inactive are the calls of the source. Calls follow the shape of the dose curve; as a rule, active = well fitted curve in the direction sought with a large enough effect; inconclusive = small, poorly fitted or top-dose-only effect, or another doubt; inactive = no such curve, though single readings can be large; an effect the other way counts as inactive or inconclusive.

Take `NCCC(=O)Nc1cccc(-c2nn3c(=O)cc(N4CCNCC4)nc3s2)c1`: the Potency result in test [1] and in test [2] was “inactive” each time.

With `Oc1ccc(CCc2ccccc2)c2cccnc12`, the Potency result in test [1] and in test [2] was “inactive” in each case.

As for `CCC1(CC)CCN(C(=O)CC(c2ccc3c(c2)OCO3)c2c(O)cc(OC)cc2OC)C1` (stereo not given), the Potency entry in test [1] and in test [2] was “inactive” each time.

With `O=C(NCCc1nc2ccccc2n1CCOc1cc(F)ccc1F)C1CCCCC1`, the Potency entry in test [1] and in test [2] was “inactive” each time.

For the compound `Cc1ccc(NS(=O)(=O)c2ccc3c(c2)oc(=O)n3C)cc1C`, the Potency result in test [1] and in test [2] was “inactive” each time.

Take `Cc1ccc(-c2ccc(=O)n(CC(=O)NCCc3ccccc3)n2)cn1`: the Potency result in test [1] and in test [2] was “inactive” each time.

Regarding `O=c1c2ccccc2nc2sc(Nc3ccc(F)cc3)nn12`, the Potency entry in test [1] and in test [2] was “inactive” throughout.

Turning to `O=C(O)c1ccc(-c2cccc(-c3nn4c(=O)cc(N5CCNCC5)nc4s3)c2)cc1`, the Potency entry in test [1] and in test [2] was “inactive” each time.

As for `FC1(F)Oc2ccc(-c3ccc4ncnc(NCc5cccs5)c4c3)cc2O1`, the Potency result in test [1] and in test [2] was “inactive” each time.

For `CCOc1cccc(-c2cc(-c3n[nH]c(=O)n3CC)c3ccccc3n2)c1`, the Potency result in test [1] and in test [2] was “inactive” each time.

For the compound `O=C(O)c1ccc2c(c1)C(=O)N([C@H](Cc1ccccc1)C(=O)O)C2=O`, the Potency entry in test [1] and in test [2] was “inactive” each time.

As to `FC(F)(F)c1ccccc1-c1nc(NCc2ccccc2)c2ccccc2n1`, the Potency entry in test [1] and in test [2] was “inactive” each time.

Consider `N=c1c2c(ccn1CCCc1ccccc1)Oc1ccc3ccccc3c1C2c1ccccc1` (stereo not given), for which the Potency result in test [1] and in test [2] was “inactive” in each case.

For `Cc1c(Cl)cccc1S(=O)(=O)Nc1nc(NCCc2ccccc2)nc2c1CN(Cc1ccccc1)CC2`, the Potency result in test [1] and in test [2] was “inactive” throughout.

For `COc1ccc(C(=O)Nc2nc(-c3ccccc3)cs2)cc1NS(=O)(=O)c1ccc(C)cc1`, the Potency entry in test [1] and in test [2] was “inactive” each time.

Regarding `CN(C)c1ccc(-c2ccc(=O)n(CC(=O)NCCc3ccccc3)n2)cc1`, the Potency entry in test [1] and in test [2] was “inactive” in each case.

In the case of `CC/C=C/CC1=C(CCCCC(CCC(=O)O)OC(C)=O)CCC1=O` (stereo not given), the Potency entry in test [1] and in test [2] was “inactive” in each case.

With `Cc1sc(C)c2c1C(=O)NS2(=O)=O`, the Potency entry in test [1] and in test [2] was “inactive” throughout.

As for `O=C(COC(=O)CNC(=O)c1ccccc1)Nc1cc(C(F)(F)F)ccc1Cl`, the Potency result in test [1] and in test [2] was “inactive” throughout.

Turning to `Fc1ccccc1N1CCN(c2nc(-c3cccs3)nc3ccccc23)CC1`, the Potency result in test [1] and in test [2] was “inactive” throughout.

Regarding `Fc1ccc(-c2ccc(Nc3nc(-c4ccncc4)nc4ccccc34)cc2F)c(Cl)c1`, the Potency entry in test [1] and in test [2] was “inactive” in each case.

For the compound `COc1ccc(C2Nc3ccccc3C(=O)N2Cc2ccccc2)cc1Oc1ccc(NC(C)=O)cc1` (stereo not given), the Potency entry in test [1] and in test [2] was “inactive” throughout.

In the case of `O=C(NNC(=O)c1nc2ccccc2[nH]1)OCc1ccccc1`, the Potency result in test [1] and in test [2] was “inactive” each time.

For the compound `CC(=O)Nc1ccc(S(=O)(=O)Nc2cccc3cccnc23)cc1`, the Potency entry in test [1] and in test [2] was “inactive” in each case.

Regarding `Cc1ccc(S(=O)(=O)Nc2cc3c(cc2C(=O)Nc2nc(-c4ccccc4)cs2)OCO3)cc1`, the Potency entry in test [1] and in test [2] was “inactive” each time.

For the compound `Cc1cc(N[S+](=O)([O-])c2ccc(NC(=O)Cc3ccc(F)c(C(F)(F)F)c3)cc2)no1`, the Potency result in test [1] and in test [2] was “inactive” in each case.

Take `O=[S+]([O-])(c1ccc2c(c1)OCCO2)N1CCN([S+](=O)([O-])c2ccccc2Br)CC1`: the Potency entry in test [1] and in test [2] was “inactive” in each case.

Turning to `Cc1cc(C)nc(Nc2nnc(N3CCN(c4cccc(C(F)(F)F)c4)CC3)s2)c1`, the Potency entry in test [1] and in test [2] was “inactive” in each case.

Regarding `COc1ccc(-c2ccc3ncnc(NCC4CCCO4)c3c2)cc1OC` (stereo not given), the Potency result in test [1] and in test [2] was “inactive” in each case.

Take `N#Cc1nc(NC2CCCC2)c2ncn(-c3cc(F)cc(F)c3)c2n1`: the Potency entry in test [1] and in test [2] was “inactive” each time.

In the case of `CC(=O)N1CCN(S(=O)(=O)c2ccc3c(c2)CC(=O)N3)CC1`, the Potency result in test [1] and in test [2] was “inactive” in each case.

As to `COC(=O)C12C(=O)C(C)=C(O)C1(C)C(C)=CC1C3(CO)CCC(O)C(C)(C)C3CCC12C` (stereo not given), the Potency result in test [1] and in test [2] was “inactive” in each case.

For `CC(C)N1CCc2c(-c3nc4ccccc4s3)csc2C1`, the Potency result in test [1] and in test [2] was “inactive” throughout.

`Cc1ccc(NS(=O)(=O)c2ccc3c(c2)CCN(C(=O)C(F)(F)F)C3)cc1C`: the Potency result in test [1] and in test [2] was “inactive” in each case.

On to `FC(F)(F)c1ccc(-c2nc(NCc3ccc(-c4ccnc(C(F)(F)F)c4)cc3)c3ccccc3n2)cc1`, for which the Potency entry in test [1] and in test [2] was “inactive” throughout.
